Data published in PubChem BioAssay AID2685 (National Center for Advancing Translational Sciences (NCATS), 2010).
Among all 320,000 compounds or so, about 2,100 (0.66%) were called active. Not shown: some 53% with an inconclusive outcome. Calls follow the shape of the dose curve; as a rule, active = well fitted inhibition curve with a large enough effect in the signal ratio, with a control signal flat (not every such curve was filed as active); inconclusive = small, poorly fitted or top-dose-only effect, or effect the other way, or a change in a side signal; inactive = flat fitted curve, though single readings scatter; the % refers to the signal ratio. The full list was thinned out, with actives kept by preference.

assay: qHTS Assay for Lipid Storage Modulators in Drosophila S3 Cells; conditions: BODIPY lipid droplet fluorescence, 18-24 h, cells fed with added oleic acid; cell number change: measured here: cell count max response; series mostly up to 46.1 µM; lipid storage change, negative = inhibition: at the top concentration;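 as to cell number change: cells counted by Cell Tracker Red CMTPX staining in the red channel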; as to lipid storage change, negative = inhibition: % is scaled to controls: 0 for no effect and ±100 for the full control effect
Procedure, shortened: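 Drosophila S3 cells loaded with oleic acid (400 uM, as added) and compounds at several concentrations; lipid droplets imaged by 488-nm laser-scanning cytometry, 500–530 nm intensity and object ratio to cell channel. Percent activity normalized to 20 uM Triacsin C.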
Potency is read from the fitted curve at half-maximal effect.

Structure (SMILES) | Potency | cell number change | lipid storage change, negative = inhibition | outcome
O=C(CNC(=O)c1ccc(Br)o1)Nc1ncccc1O |  |  | 16.8% (inactive) | 
O=C(NNc1nc2c(F)cc(F)cc2s1)c1ccccc1 |  | 6.06% | 21.3% [at 9.22 µM] (inactive) | 
Fc1cccc(NC(=S)NC2CCCCCCC2)c1 |  | -22.8% |  | inactive
Cc1cccc(N2CCN(S(=O)(=O)c3c(C)noc3/C=C/N(C)C)CC2)c1C |  | 12.9% | -15.8% (inactive) | 
CCN(C(=O)CSc1nnc(Cc2ccccc2F)n1N)C1CCS(=O)(=O)C1 (stereo not given) | 8.2 µM (active) | -2.07% |  | 
CC(C)/C=N/Nc1nc2c(c(=O)n(C)c(=O)n2C)n1C |  | -4.59% |  | inactive
CC(NC(=O)CCC(=O)NC(C)C1COc2ccccc2O1)C1COc2ccccc2O1 (stereo not given) |  | -1.04% | -3.23% (inactive) | 
Cc1nn(CC(=O)Nc2ccc(Cl)c(S(=O)(=O)N(C)C)c2)c(C)c1[N+](=O)[O-] | 0.58 µM (active) | -5.49% |  | 
Cc1noc(NS(=O)(=O)c2ccc(NC(=O)CCn3c(=O)oc4ccccc43)cc2)c1C |  |  |  | inactive
CCn1cc(CN2CCC(Oc3ccc(C(=O)N4CCCCC4)cc3)CC2)cn1 |  |  | -6.41% (inactive) | 
CN(C)S(=O)(=O)c1ccc(C(=O)Oc2coc(CSc3ncccn3)cc2=O)cc1 |  | 6.85% | -6.42% (inactive) | 
COc1ccc(-c2cc(C(=O)c3c(N)n(C)c(=O)n(C)c3=O)c3ccccc3n2)cc1 |  | 0.639% | 15.1% (inactive) | 
Cn1ccsc1=NC(=O)c1cccc(OC(F)F)c1 |  | -7.04% | 26.6% (inactive) | 
Cc1ccc2occ(/C=N/NC(=O)c3ccccc3O)c(=O)c2c1 |  | 1.16% | -9.35% (inactive) | 
COc1cccc(-c2cc(C(=O)NCC3CCCO3)c3cc(Br)cc(C)c3n2)c1 (stereo not given) |  | -7.43% | -22.3% (inactive) | 
Cc1ccc(S(=O)(=O)CCSc2nc(C)cc(C(F)(F)F)c2C#N)cc1 | 16.4 µM (active) | -21.5% |  | 
CC(C)(C)C(=O)COC(=O)c1ccc2c(c1)C(=O)N(Cc1ccco1)C2=O | 0.259 µM (active) | 2.14% |  | 
COc1ccc(C(=O)NCCNc2nc3ccc(C)cc3cc2C#N)cc1OC |  |  | 19.1% (inactive) | 
O=C(O)CSCc1nc2ccccc2[nH]1 |  |  |  | inactive
Cc1ccc(C)c(CN2CCC(CNC(=O)Nc3ccc(F)c(Cl)c3)CC2)c1 |  | -7.91% | -20.7% (inactive) | 
Cc1cccc2cc3c(N)c(C(=O)Nc4ccc(N5CCOCC5)cc4)sc3nc12 |  | -1.66% | 5.73% (inactive) | 
Cc1cc(C)n2ncc(C(=O)O)c2n1 |  | 12.3% | 16.6% (inactive) | 
C=CCN(Cc1cn(C)nc1-c1cccc(Cl)c1)C1CCS(=O)(=O)C1 (stereo not given) |  | -4.76% | 7.59% (inactive) | 
CCOC(=O)c1c(C)[nH]c(C(=O)CN2C(=O)NC3(CCCC3)C2=O)c1C |  | -4.44% | 3.01% (inactive) | 
COc1cccc(-c2csc3nc[nH]c(=O)c23)c1 | 20.6 µM (active) |  |  | 
CCC1CN(C(=O)N2CCC(C(=O)NCCc3ccccc3)CC2)c2ccccc2O1 (stereo not given) |  | -2.95% |  | inactive

Structure (SMILES) | Potency | cell number change | lipid storage change, negative = inhibition | outcome
Cc1ccc(-c2ccccc2NC(=O)CS(=O)CC(=O)Nc2ccc(C)c(Cl)c2)o1 (stereo not given) | 23.1 µM (active) | -13% |  | 
Cc1cccc(C)c1OCC(=O)N/N=C/c1ccncc1 |  | 1.08% | 15.6% (inactive) | 
CCOC(=O)Cn1cc([N+](=O)[O-])c(OC)n1 | 23.1 µM (active) | -15% |  | 
CCCNC(=O)c1ccc2c(c1)S(=O)(=O)c1ccccc1C2=O |  | 6.31% | -27.4% (inactive) | 
O=C(CCCn1c(=O)[nH]c2ccsc2c1=O)N1CCN(c2ccccn2)CC1 |  | -2.15% | -23.2% (inactive) | 
O=C(N[C@@H](Cc1ccccc1)C(=O)OCc1ccccc1)c1nc[nH]c1C(=O)NC(c1ccccc1)c1ccccc1 |  | 11.4% | 3.83% (inactive) | 
Cc1c(N=Cc2cccnc2)c(=O)n(-c2ccccc2)n1C |  | 7.08% |  | inactive
CC(C)Oc1ccc(S(=O)(=O)N2CCOCC2)cc1NC(=O)C1CCCCC1 |  | 17% | 14.6% (inactive) | 
CC(=O)N1CCc2cc(Br)cc(S(=O)(=O)N3CCCCCC3)c21 |  | -5.11% | 1.88% (inactive) | 
COC(CCN(C)C)(c1ccccc1)c1ccccc1 | 0.184 µM (active) | -3.67% |  | 
O=C(NCCN1CCOCC1)c1ccc(CS(=O)c2ccccc2Cl)o1 (stereo not given) | 4.11 µM (active) | -8.85% |  | 
CC(C(=O)NCCc1ccc(Cl)cc1)n1c(=O)c2cccn2c2cccnc21 (stereo not given) | 0.517 µM (active) | -6.73% |  | 
CCN(Cc1ccccc1)S(=O)(=O)c1ccc(C(=O)N(CCCN(C)C)c2nc3cc(OC)ccc3s2)cc1 |  | 7.95% | 11.6% (inactive) | 
Cc1ccnc(NC(=O)c2ccc(Br)s2)c1 |  | 12.2% | 1.19% (inactive) | 
Cc1cc(-n2c(C)cc(C(=O)COc3ccc4ccc(=O)oc4c3)c2C)no1 |  | -3.86% | -4.04% (inactive) | 
Cc1ccc(C(=O)C2=C(O)C(=O)N(Cc3cccnc3)C2c2ccc(Br)cc2)o1 (stereo not given) |  | 4.99% | 22% (inactive) | 
O=C(c1ccccc1Cl)N1CCSCC1 |  | 2.74% | -5.54% (inactive) | 
O=C(COc1ccc([N+](=O)[O-])cc1)N1CCc2ccccc2C1 |  | 20% | 14.6% (inactive) | 
COc1ccc(C(C(=O)NC2CCCC2)N(Cc2cccnc2)C(=O)Cc2cccs2)cc1OC (stereo not given) |  | 6.84% | -9.53% (inactive) | 
O=S(=O)(NCc1ccccc1)c1ccc(Cl)cc1 |  | -16.1% | -5.46% (inactive) | 
O=[N+]([O-])c1cccc(/C=N/Nc2nc(NCc3ccccc3)nc(N3CCOCC3)n2)c1O |  | 0.539% |  | inactive
O=C(/C=C/c1cccs1)Nc1nc(-c2ccccc2)cs1 |  |  | 24.3% (inactive) | 
O=C(Nc1nncs1)c1ccccc1Br | 32.6 µM (active) | 9.55% |  | 
C=CCN(C(=O)c1csnn1)C(C(=O)NC1CCCC1)c1ccccc1F (stereo not given) |  | -7.62% |  | inactive
COc1cccc(NC(=O)C2C3C=CC4(O3)C2C(=O)N(CCN2CCCCC2)C4C(=O)NC2CCCCC2C)c1 (stereo not given) | 5.8 µM (active) | 14.4% |  | 
